Bcl-xL primary: Bcl-xL (human) inhibition. AID 2129. 320,000 tested, 0.7% active. GST-Bcl-xL / FITC-Bim BH3 peptide fluorescence polarization. inhibition, % at 10.9 µM;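 active = inhibition above the mean of all tested compounds plus 3 SD, cutoff set per campaign, cut at about 30% in these data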;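 note: 0% = DMSO wells and 100% = unlabeled Bim-BH3 peptide competitor; inhibitors lower millipolarization by displacing the labeled peptide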
Target sequence (Q07817 whole entry, looked up): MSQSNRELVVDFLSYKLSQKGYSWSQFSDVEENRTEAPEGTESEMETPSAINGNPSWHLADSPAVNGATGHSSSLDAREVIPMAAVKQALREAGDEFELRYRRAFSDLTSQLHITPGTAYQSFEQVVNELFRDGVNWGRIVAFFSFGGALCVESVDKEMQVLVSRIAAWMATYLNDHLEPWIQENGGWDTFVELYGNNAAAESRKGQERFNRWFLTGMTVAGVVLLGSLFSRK
MEX-5 binding: C. elegans MEX-5 TCR-2 RNA binding activity; MEX-5/FITC-TCR2 RNA binding, fluorescence polarization; stronger effect = lower value; activity score (negative = inhibition of binding), % at 10 µM; 300,000 tested, 0.38% active; AID 1832;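 active = inhibition past about -25% in most replicates, and total fluorescence under double the plate's negative control median, limit read from the data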;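 note: 0% = DMSO and -100% = 5 µM competing unlabeled TCR2 RNA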
Yeast superoxide: caloric restriction mimetics inhibiting age-related superoxide in yeast. S. cerevisiae aged cells, superoxide DHE fluorescence; stronger effect = lower value. superoxide response (% of plate mean), % at 10 µM. 330,000 tested, 0.18% active;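 active = superoxide response under a set limit, about three screen SD below normal, cut at about 65% in these data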;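 note: yeast aged for seven days with compound at 30 °C before DHE staining; 100% = average MFI of all compound-treated wells on the plate with controls excluded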
LANA-H2B inh: blocks KSHV LANA binding to histone H2A/H2B | Q9QR71 | cell-free LANA-H2A/H2B peptide, fluorescence polarization | inhibition, % (no concentration beside the values) | 320,000 tested, 0.6% active | AID 2629; in the data active = inhibition mostly above about 10%, no sharp cut-off; inactive = mostly below about 6.7%
GLD-1 TGE inh: GLD-1-TGE RNA interaction inhibition (C. elegans) | AID 2280 | 320,000 tested, 0.44% active | inhibition, % at 5.96 µM | purified GLD-1 + fluorescein TGE RNA, fluorescence polarization;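 active = percent inhibition above a per-plate cutoff, the plate mean of test compounds plus 3 SD, cut at about 30% in these data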;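 note: 0% = DMSO wells with GLD-1 and probe and 100% = wells lacking GLD-1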
MCL1 BIM primary: inhibitors of human MCL1 binding to BIM-BH3 peptide; Q07820; GST-MCL1 / FITC-Bim-BH3 fluorescence polarization; inhibition, % at 10.9 µM; 320,000 tested, 0.68% active; AID 2057;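 active = inhibition above the mean inhibition of all tested compounds plus 3 SD, set per campaign, cut at about 40% in these data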;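 note: 0% = DMSO wells and 100% = unlabeled Bim-BH3 peptide control; higher means more loss of mP so more displacement of Bim peptide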
CR mimetic CP: confirmation of caloric restriction mimetics inhibiting yeast age-related superoxide; AID 434994; shares compounds with Yeast superoxide; superoxide response (% of plate), % at 10 µM; S. cerevisiae aging, superoxide DHE fluorescence; stronger effect = lower value; 850 tested, 1% active;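 active = superoxide signal below 65% of the plate average of sample wells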;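 note: cells aged with compound for 7 days at 30 degrees C before staining; 100% equals mean DHE fluorescence of all compound wells on the plate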
DHE counter: compound alters DHE oxidation or fluorescence in yeast. S. cerevisiae BY4741, flow cytometry; stronger effect = lower value. AID 435000. shares compounds with Yeast superoxide. fluorescence response, % at 10 µM. 850 tested, under 10 active;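 active = fluorescence response below 15%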;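 note: percent of the mean fluorescence averaged over all compound wells on the plate; lower means stronger quenching of DHE signal or ROS scavenging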
* = called active by the depositor; u = inconclusive; x = not tested or not shown. A selection: hits, their analogues and other compounds. The true share with any hit is near 1.9%.

SMILES	Bcl-xL primary	MEX-5 binding	Yeast superoxide	LANA-H2B inh	GLD-1 TGE inh	MCL1 BIM primary	CR mimetic CP	DHE counter
CNc1ccccc1NC(=O)C1CCCN1C(=O)OCc1ccccc1 (stereo unspecified)	4.4	0.7	121.2	3.2	7.7	0.8	x	x
CCN1C(=O)[C@H]2[C@H]3CN=C(SCc4ccc(C)cc4)N3[C@@](CC)(C(=O)OC)[C@H]2C1=O	x	x	121.2	x	x	x	x	x
CCN(CC)c1ccc(/C=c2\sc3nnc(-c4ccccc4Cl)n3c2=O)cc1	-116.5	u	103.9	-2.8	-74.3	-175.5	x	x
CSc1ncc(Cl)c(C(=O)Nc2ccccc2Cl)n1	8.0	2.5	97.9	x	8.9	1.9	101.2	89.4
Cc1ccccc1-c1cc(C(=O)NCc2cccc(C(F)(F)F)c2)nn1CC1CC(c2cccc([N+](=O)[O-])c2)=NO1 (stereo unspecified)	1.1	x	103.2	-3.5	-0.4	1.0	x	x
O=C(NNc1ccccc1[N+](=O)[O-])Nc1ccc(Cl)c(Cl)c1	5.6	1.7	89.4	0.8	3.9	7.0	x	x
C=CCn1c(SCC(=O)Nc2cc(C)c(Cl)cc2OC)nnc1-c1ccco1	3.6	-0.7	97.5	3.8	6.3	2.6	103.7	97.2
CCCCCCCCSc1nnc(-c2ccc(OC)cc2)o1	-3.9	2.4	87.4	x	-3.2	-8.3	103.4	93.0
Cc1cc(=O)oc2cc(NC(=O)CN3C(=O)NC(C)(c4ccccc4)C3=O)ccc12 (stereo unspecified)	-14.6	-0.7	118.8	2.0	-3.5	-13.4	x	x
Cc1ccccc1N1CCN(C2CCCN(C(=O)c3ccnn3C)C2)CC1 (stereo unspecified)	6.0	-1.1	101.9	0.1	3.1	2.3	x	x
COc1ccc(S(=O)(=O)Nc2cc(Cl)ccc2OC)cc1	4.2	0.5	89.3	3.4	3.7	1.4	109.5	108.4
CSc1ncc(Cl)c(C(=O)Nc2c(C)cccc2C)n1	-2.7	-0.2	106.0	2.7	5.3	-3.4	107.7	104.8
CC(=O)N1CCOc2ccc(S(=O)(=O)NCCc3cccc(C)c3)cc21	6.8	-1.6	98.9	2.8	-6.3	0.1	x	x
CC(C)CCn1c2ccccc2c2cc(CC(N)=O)ccc21	0.7	-1.3	112.9	-1.5	7.5	-2.1	103.3	95.7
O=C(OCc1ccccc1F)c1cc2ccccc2cc1O	1.9	1.0	85.9	1.7	0.7	5.0	x	x
O=S(=O)(NCCn1ccc2ccccc21)c1ccccc1	2.8	1.3	64.8*	-2.4	13.3	4.1	110.1	107.0
CC(C(=O)Nc1ccccc1)N1CCN(c2ccccn2)CC1 (stereo unspecified)	3.1	0.3	103.1	3.6	0.4	3.8	96.8	97.7
Cc1cc(C)cc(NC(=O)N2CCNC(=O)C2CC(=O)Nc2cc(Cl)ccc2Cl)c1 (stereo unspecified)	3.2	1.7	64.5*	-7.8	-8.2	11.1	99.3	109.1
CC(=O)Nc1ccc(C2=NNC(=Nc3cccc(S(=O)(=O)N(C)C)c3)SC2)cc1	12.1	1.0	95.6	-1.9	-1.9	8.7	x	x
CCSc1ncc(Cl)c(C(=O)Nc2ccccc2Cl)n1	8.2	0.8	92.8	1.4	0.3	2.5	108.0	101.4
CC(C)=NNC(=O)c1c(O)c2ccccc2[nH]c1=O	0.3	-0.3	62.1*	4.5	10.9	-2.4	83.0	94.4
COc1ccc(-c2nc3ccccc3c(=O)n2O)cc1	7.7	3.4	61.2*	3.8	4.8	3.8	92.0	86.1
O=c1c2ccccc2nc(-c2ccccc2)n1O	-4.9	x	78.9	-0.9	2.1	1.1	x	x
O=C(c1cccc(F)c1)N1CCN(c2cccc(Cl)c2)CC1	7.3	-0.4	91.7	4.1	1.5	5.2	96.1	92.5
CN(CC1CCCO1)S(=O)(=O)c1ccc(C(=O)Nc2nnc(-c3ccccc3)o2)cc1 (stereo unspecified)	-0.5	0.7	92.7	-2.4	6.5	-1.0	104.8	122.5

Screening results as filed in PubChem.
